From PubChem BioAssay (NCI) come the findings set out here.

Assay [1] can be described thus: NCI Yeast Anticancer Drug Screen. Data for the rad50 strain (AID 155).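 Further: 0% = growth of vehicle-only cultures of the same strain.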 Conditions: S. cerevisiae rad50 strain growth inhibition; at 50.0 µM; active compounds read high. In short, it runs like this: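 Compounds were tested on a yeast strain with an engineered DNA damage repair alteration; the reported value is growth inhibition normalised to vehicle treatment.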
A short description of assay [2]: NCI Yeast Anticancer Drug Screen. Data for the mec2-1 strain (AID 157). Conditions: S. cerevisiae mec2-1 strain, at 50.0 µM, active compounds read high. An outline of the steps:
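Vehicle-treated cultures served as reference for growth inhibition of compound-exposed mec2-1 yeast.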

Assay [3] is described as follows: NCI Yeast Anticancer Drug Screen. Data for the sgs1 mgt1 strain (AID 161).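 Further: 0% = growth of cultures given vehicle only.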 To be noted: S. cerevisiae sgs1 mgt1 strain, at 50.0 µM, active compounds read high. In short, it runs like this: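 Test agents were incubated with a DNA-repair-mutant yeast strain. Growth was then read and compared against vehicle-treated controls.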
Assay [4] is described as follows: NCI Yeast Anticancer Drug Screen. Data for the cln2 rad14 strain (AID 165).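 Further: 0% = growth equal to vehicle treated cultures.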 To be noted: S. cerevisiae cln2 rad14 strain, at 50.0 µM, active compounds read high. An outline of the steps:
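Each compound was tested on cln2 rad14 yeast. Inhibition of growth was calculated against vehicle-exposed controls.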

The nature of assay [5]: NCI Yeast Anticancer Drug Screen. Data for the bub3 strain (AID 167). To be noted: S. cerevisiae bub3 mutant strain, at 50.0 µM, active compounds read high. In short, it runs like this:
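Growth of a checkpoint-deficient yeast mutant is measured after compound exposure. Values represent inhibition relative to vehicle.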

Assay [6] in a line: NCI Yeast Anticancer Drug Screen. Data for the mlh1 rad18 strain (AID 175). Conditions: S. cerevisiae mlh1 rad18 strain growth inhibition; at 50.0 µM; active compounds read high. In short, it runs like this:
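Vehicle-treated cultures served as the reference for growth inhibition in a yeast strain carrying DNA damage repair alterations exposed to each compound.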

The structures appear in SMILES notation. Compounds without any hit were thinned out: in the full panel of roughly 79,000, 15% have a hit. Values without a mark were called inactive. Activity calls are given as the source filed them. No stated cut-off is given here; in the data, active means growth inhibition above about 70%; inactive means the rest.

As to `CCC(CC)OCc1ccccc1`, the growth inhibition in assay [1] was 12.1%; in assay [2], 9.4%; in assay [3], 6.6%; in assay [4], 5.5%; in assay [5] it was 0.55%; in assay [6] it was 1.1%.
With `Fc1cccc2c1Cc1ccccc1-2`, the growth inhibition in assay [1] is 5.75%; in assay [2], -8.65%; in assay [3], -21.3%; in assay [4], -58.7%; in assay [5] it was -1.85%; in assay [6], 17.3%.
For the compound `CC(=O)Nc1ccc(C(O)/C(=N/N)c2nc3ccc(Cl)cc3[nH]c2=O)cc1` (stereo not given), the growth inhibition in assay [1] was 9.15%; in assay [2], -8.9%; in assay [3], -6%; in assay [4], -1.1%; in assay [5], 5.55%; in assay [6] it was -26.9%.
`CCN(c1ccccc1)c1cc2c(cc1[N+](=O)[O-])no[n+]2[O-]`: the growth inhibition is 97.1% (active) in assay [1]; 96.9% (active) in assay [2]; 98.3% (active) in assay [3]; 96.6% (active) in assay [4]; 98.1% (active) in assay [5]; 97.1% (active) in assay [6].
For `OC(CI)C1OCOC2COCOC21` (stereo not given), the growth inhibition in assay [1] was -3.2%; in assay [2] it was 4.5%; in assay [3], 13.1%; in assay [4], -4%; in assay [5], 16.1%; in assay [6], -3.75%.
Regarding `CS(=O)c1nsc(S(C)=O)c1C#N` (stereo not given), the growth inhibition in assay [1] is 1.05%; in assay [2] it was -9.7%; in assay [3], -1.5%; in assay [4], -35.6%; in assay [5], -9.95%; in assay [6], -10.6%.
Turning to `CC1=C(c2ccccc2)CON(c2ccccc2)C1`, the growth inhibition was -9.3% in assay [1]; -15.1% in assay [2]; -9.2% in assay [3]; -5.4% in assay [4]; 14.8% in assay [5]; -9.2% in assay [6].
Take `Cc1cc(NCCN(C(C)C)C(C)C)nc(Nc2nc3cc(Cl)c(Cl)cc3[nH]2)n1`: the growth inhibition in assay [1] is 75.8% (active); in assay [2], 39.2%; in assay [3], 77.8% (active); in assay [4] it was 11.7%; in assay [5] it was 23.1%; in assay [6], 55.6%.
On to `COc1cc(C(=O)O)cc(O)c1OC`, for which the growth inhibition is 4.95% in assay [1]; -4.5% in assay [2]; -2.85% in assay [3]; -6.25% in assay [4]; 2.4% in assay [5]; 8.45% in assay [6].
Regarding `N#Cc1cc2c3ccccc3ncc2c2ccccc12`, the growth inhibition in assay [1] is 0.95%; in assay [2], 16.4%; in assay [3] it was -3%; in assay [4], -1.1%; in assay [5], -1.7%; in assay [6] it was -6%.
For the compound `CC(C)=CCC/C(C)=C/CC/C(C)=C/C1CCC(=O)C1(C)C` (stereo not given), the growth inhibition was 5% in assay [1]; -38.4% in assay [2]; -43.2% in assay [3]; -16.6% in assay [4]; -33.3% in assay [5]; -8.35% in assay [6].
Turning to `CCCCCC(/C=N/Nc1ccccn1)=C\c1ccccc1`, the growth inhibition in assay [1] was -0.25%; in assay [2], -2.1%; in assay [3], 3.9%; in assay [4], -18.2%; in assay [5], -17.4%; in assay [6] it was -17.4%.
In the case of `CCOc1cc(C(=O)O)cc(OCC)n1`, the growth inhibition in assay [1] was -0.1%; in assay [2] it was -9.45%; in assay [3] it was 9.2%; in assay [4], -29.4%; in assay [5] it was 8.95%; in assay [6], 3.05%.
As to `CCc1ccc(NC(=S)NC(=O)c2ccccc2OC)cc1`, the growth inhibition is 10.6% in assay [1]; 7.05% in assay [2]; 9.3% in assay [3]; 21.1% in assay [4]; 20.4% in assay [5]; 3.95% in assay [6].
On to `CCN(CC)CCOC(=O)c1ccc(NC(=O)Nc2ccccc2[N+](=O)[O-])cc1`, for which the growth inhibition was 19.4% in assay [1]; 5.5% in assay [2]; 19.1% in assay [3]; 16.6% in assay [4]; 15.6% in assay [5]; 14.8% in assay [6].
In the case of `CC(NC(=O)OCc1ccccc1)NC(=O)C(CC(=O)OC(C)(C)C)NC(=O)OC(C)(C)C` (stereo not given), the growth inhibition in assay [1] was -26.6%; in assay [2] it was -40.5%; in assay [3], -24.9%; in assay [4], -7.3%; in assay [5], -30.8%; in assay [6], -29.3%.
As for `CCOc1ccc(OCC)c(C(=O)CCC(=O)Nc2ccc(Br)cc2)c1`, the growth inhibition was -8.9% in assay [1]; -2.9% in assay [2]; -8.3% in assay [3]; -12.8% in assay [4]; 1.45% in assay [5]; -6.75% in assay [6].
On to `COC1=C(C)C(=O)C2=C(C1=O)C1C3CC4=C(C(=O)C(OC)=C(C)C4=O)C(CNC(=O)C(C)O)N3C(C#N)C(C2)N1C` (stereo not given), for which the growth inhibition in assay [1] is 15.9%; in assay [2], 0.85%; in assay [3], 8.9%; in assay [4] it was 32.8%; in assay [5] it was -3.45%; in assay [6], 41.5%.
For `CCCCCCCCCSc1nc2ccc(N=Cc3ccccc3O)cc2s1`, the growth inhibition in assay [1] is -2.85%; in assay [2], -6.8%; in assay [3], -23.5%; in assay [4] it was -10.1%; in assay [5], 1.3%; in assay [6], -40.6%.
On to `CC1CCC2(CC1)OC(C)C(C)O2` (stereo not given), for which the growth inhibition is 20.1% in assay [1]; -2.4% in assay [2]; 4.9% in assay [3]; -34.6% in assay [4]; 28.8% in assay [5]; 10.7% in assay [6].
